CSC inhib = cancer stem cell inhibition | inhibition, % at 7.5 µM | cancer stem cell-like cells viability, luminescence | actives 1.1% (n = 300,000); in the data active = inhibition above about 75%; tested in HMLE shEcad cells
Mdm2-MdmX inh = human Mdm2/MdmX binding inhibition. O15151+Q00987. actives 3% (n = 330,000). SaOS-2 split-luciferase Mdm2/MdmX complementation, luminescence. inhibition, % at 8 µM. AID 485346;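 active = inhibition of at least 50% at 8 µM in the primary screen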
Target sequence (O15151 whole entry, looked up): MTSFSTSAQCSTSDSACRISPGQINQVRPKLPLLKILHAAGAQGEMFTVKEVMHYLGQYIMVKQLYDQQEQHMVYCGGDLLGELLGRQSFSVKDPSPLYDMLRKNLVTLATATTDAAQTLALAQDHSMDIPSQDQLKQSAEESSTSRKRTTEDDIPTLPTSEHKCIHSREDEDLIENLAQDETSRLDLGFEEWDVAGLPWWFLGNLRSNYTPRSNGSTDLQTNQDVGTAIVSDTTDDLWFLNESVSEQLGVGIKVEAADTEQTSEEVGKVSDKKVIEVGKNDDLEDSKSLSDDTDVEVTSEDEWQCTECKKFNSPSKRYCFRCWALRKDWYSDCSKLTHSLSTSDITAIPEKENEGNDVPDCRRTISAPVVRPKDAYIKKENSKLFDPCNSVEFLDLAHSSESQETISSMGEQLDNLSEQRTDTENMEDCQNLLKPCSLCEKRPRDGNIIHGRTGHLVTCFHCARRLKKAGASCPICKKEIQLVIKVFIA
Target sequence (Q00987 whole entry, looked up): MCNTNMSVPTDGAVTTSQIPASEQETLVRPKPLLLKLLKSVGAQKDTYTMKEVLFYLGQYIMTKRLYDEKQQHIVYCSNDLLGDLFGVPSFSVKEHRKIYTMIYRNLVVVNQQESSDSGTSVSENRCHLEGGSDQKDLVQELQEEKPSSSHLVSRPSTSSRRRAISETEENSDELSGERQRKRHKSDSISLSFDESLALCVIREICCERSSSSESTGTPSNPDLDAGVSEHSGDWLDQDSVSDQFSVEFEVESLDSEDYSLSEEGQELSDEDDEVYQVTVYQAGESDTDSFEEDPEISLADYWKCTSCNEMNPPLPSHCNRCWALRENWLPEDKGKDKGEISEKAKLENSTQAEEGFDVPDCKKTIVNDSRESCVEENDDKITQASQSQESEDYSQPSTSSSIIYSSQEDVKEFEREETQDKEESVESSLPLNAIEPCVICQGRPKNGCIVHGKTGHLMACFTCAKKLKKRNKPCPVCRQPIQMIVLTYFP
PAX8 inh HTS = PAX8 transcriptional activity inhibition. AID 652154. RMG-I TPO-luciferase reporter, SteadyGlo, 24 h. actives 1.2% (n = 360,000). inhibition, % at 12.6 µM;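 active = mean replicate inhibition at least 60% with every replicate also reaching 60%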;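 also: luciferase light reporting Pax8 driven TPO promoter activity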
Shn3 inh set2 = Schnurri-3 reporter inhibition in Clone20 osteoblasts. Clone20 osteoblast Shn3 3'UTR firefly luciferase, 24 h. inhibition, % at 12.5 µM. actives 0.52% (n = 360,000). AID 588674;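 active = mean inhibition of at least 75% with every replicate also reaching 75%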
Beta apoptosis = blocks beta cell apoptosis | INS-1E cytokine-induced death, ATP luminescence, 48 h; percent of positive-control rescue, neutral wells zero | protection from apoptosis, % (test concentration not listed) | actives 0.8% (n = 300,000) | AID 435005;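 active = Every replicate reaches about 75%, or at least half do and their mean reaches it too, limit read from the data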;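 also: higher means more ATP so stronger rescue from cytokine killing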
Gli-Sufu block = blocks Gli-Sufu signaling in a luciferase reporter; actives 0.74% (n = 340,000); inhibition, % at 5 µM; Sufu-KO-LIGHT fibroblasts, Gli luciferase reporter luminescence;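 active = inhibition above about 55%, limit read from the data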
Mdm2 MdmX conf = confirmation of human Mdm2/MdmX interaction inhibitors; shares compounds with Mdm2-MdmX inh; Mdm2-MdmX binding, luminescent assay; inhibition, % at 8 µM; actives 55% (n = 10,000); AID 489028; in the data active = inhibition above about 40%
Full FLuc ctr = inhibits full-length luciferase, flagging false Mdm2/MdmX hits | shares compounds with Mdm2-MdmX inh | SaOS-2 full-length luciferase counterscreen, luminescence | inhibition, % at 8 µM | actives 77% (n = 6,200) | AID 504607;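 active = mean inhibition at 8 µM reaching about 37%, which flags the compound as non-specific, limit read from the data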;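 also: p53-null SaOS-2 cells with luciferase driven by a doxycycline-inducible promoter; compound on cells about two nights before reading with doxycycline added after day one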
Numbers stand for hits. Only some compounds are listed: those with a hit (about 4% of all), similar ones and a draw of the others.

What do the screens show for `COc1ccc(-c2cnc(N)nc2-c2ccc(OCc3ccccc3)cc2O)cc1`?
CSC inhib: inactive; Mdm2-MdmX inh: inactive; PAX8 inh HTS: inactive; Shn3 inh set2: inactive; Beta apoptosis: inactive; Gli-Sufu block: inactive

What do the screens show for `N#C/C(=C(/O)COC(=O)CSc1ccc2ccccc2c1)c1nc2ccccc2[nH]1`?
CSC inhib: inactive; Mdm2-MdmX inh: 51; PAX8 inh HTS: inactive; Shn3 inh set2: inactive; Beta apoptosis: inactive; Gli-Sufu block: inactive; Mdm2 MdmX conf: inactive

How did C[C@@H]1CCCCO[C@@H](CN(C)C(=O)Nc2ccc(F)cc2)[C@H](C)CN([C@H](C)CO)C(=O)c2cc(NC(=O)Nc3ccc(F)cc3)ccc2O1 do in these assays?
PAX8 inh HTS: inactive

Results for COCCN=C1N[C@@H](c2ccccc2)C(C(=O)OC)=C(C)N1Cc1ccccc1 ?
CSC inhib: inactive; Mdm2-MdmX inh: inactive; PAX8 inh HTS: inactive; Shn3 inh set2: inactive; Beta apoptosis: inactive; Gli-Sufu block: inactive

How did C/C(=C\C(=O)c1ccc(Br)cc1)NNC(=O)c1ccc(O)cc1 do in these assays?
CSC inhib: inactive; Mdm2-MdmX inh: inactive; PAX8 inh HTS: inactive; Shn3 inh set2: inactive; Gli-Sufu block: inactive

What do the screens show for `COc1ccc(C2c3c(ncn(CCCO)c3=N)Oc3ccc4ccccc4c32)cc1OC` (stereo not drawn)?
Mdm2-MdmX inh: inactive; PAX8 inh HTS: inactive; Gli-Sufu block: inactive

What do the screens show for `C=CCn1c(=NC(=O)c2sc3ccccc3c2Cl)sc2cc(S(N)(=O)=O)ccc21`?
CSC inhib: inactive; Mdm2-MdmX inh: 68.2; Shn3 inh set2: inactive; Beta apoptosis: inactive; Gli-Sufu block: inactive; Mdm2 MdmX conf: inactive

What do the screens show for `CN1CCC(=C2c3ccccc3CCc3sccc32)CC1`?
CSC inhib: inactive; Mdm2-MdmX inh: 60; Shn3 inh set2: inactive; Gli-Sufu block: inactive; Mdm2 MdmX conf: inactive

Results for CCC(NC(=S)NCc1ccc(F)cc1)c1ccc(C(C)C)cc1 (stereo not drawn) ?
CSC inhib: inactive; Mdm2-MdmX inh: 76; PAX8 inh HTS: inactive; Shn3 inh set2: inactive; Beta apoptosis: inactive; Gli-Sufu block: inactive; Mdm2 MdmX conf: inactive

What do the screens show for `CC(=O)[C@H]1CC[C@H]2[C@@H]3CCC4=CC(=O)CC[C@]4(C)[C@H]3CC[C@]12C`?
CSC inhib: inactive; Mdm2-MdmX inh: inactive; PAX8 inh HTS: inactive; Shn3 inh set2: inactive; Beta apoptosis: inactive; Gli-Sufu block: inactive

Results for O=C(Nc1ccc2oc(-c3ccc4ccccc4c3)nc2c1)c1ccc2c(c1)OCCO2 ?
CSC inhib: inactive; Mdm2-MdmX inh: 80; PAX8 inh HTS: inactive; Shn3 inh set2: inactive; Beta apoptosis: inactive; Gli-Sufu block: inactive; Mdm2 MdmX conf: inactive

What do the screens show for `CCSc1nnc(NC(=O)NC(CC)(C(F)(F)F)C(F)(F)F)s1`?
CSC inhib: 98.8; Mdm2-MdmX inh: 90.0; Shn3 inh set2: inactive; Beta apoptosis: inactive; Gli-Sufu block: inactive; Mdm2 MdmX conf: inactive; Full FLuc ctr: 64.1

Results for COc1ccc(CNCCC(c2ccc(OC)cc2)c2ccccc2OC)cc1 (stereo not drawn) ?
CSC inhib: inactive; Mdm2-MdmX inh: inactive; PAX8 inh HTS: inactive; Shn3 inh set2: inactive; Beta apoptosis: inactive; Gli-Sufu block: inactive

What do the screens show for `COc1cc(OC)cc(C(=O)O/N=C(\N)c2ccccn2)c1`?
CSC inhib: inactive; Mdm2-MdmX inh: 54; PAX8 inh HTS: inactive; Shn3 inh set2: inactive; Beta apoptosis: inactive; Gli-Sufu block: inactive; Mdm2 MdmX conf: inactive

Results for COc1ccc(-c2nn(-c3ccccc3)cc2/C=C(\C#N)C(N)=O)cc1[N+](=O)[O-] ?
CSC inhib: inactive; Mdm2-MdmX inh: inactive; PAX8 inh HTS: inactive; Shn3 inh set2: inactive; Beta apoptosis: inactive; Gli-Sufu block: inactive

Results for N=c1ccn2c(n1)O[C@H]1[C@@H](CO)[C@H](O)O[C@H]12 ?
CSC inhib: inactive; Mdm2-MdmX inh: 69; PAX8 inh HTS: inactive; Shn3 inh set2: inactive; Beta apoptosis: inactive; Gli-Sufu block: inactive; Mdm2 MdmX conf: 61; Full FLuc ctr: 43

What do the screens show for `O=C(Nc1ccc(Cl)c([N+](=O)[O-])c1)Nc1nc2ccccc2s1`?
CSC inhib: 81.0; Mdm2-MdmX inh: 84.7; Beta apoptosis: inactive; Mdm2 MdmX conf: inactive; Full FLuc ctr: 84.5

Results for Cc1ccc(-c2nn3c(C)nnc3s2)cc1NCc1c(F)cccc1Cl ?
CSC inhib: inactive; Mdm2-MdmX inh: 81; Shn3 inh set2: inactive; Beta apoptosis: inactive; Gli-Sufu block: inactive; Mdm2 MdmX conf: 66; Full FLuc ctr: 57

How did COc1cccc(NC(=O)c2nc(S(C)(=O)=O)ncc2Cl)c1 do in these assays?
CSC inhib: 113; Mdm2-MdmX inh: 96; PAX8 inh HTS: inactive; Shn3 inh set2: 97; Beta apoptosis: inactive; Gli-Sufu block: inactive; Mdm2 MdmX conf: 83; Full FLuc ctr: 60

How did CCOC(=O)C1=C(C)NC(=S)N(C(C)=O)C1c1ccc(OC)c(OC)c1 (stereo not drawn) do in these assays?
CSC inhib: inactive; Mdm2-MdmX inh: 57; PAX8 inh HTS: inactive; Shn3 inh set2: inactive; Beta apoptosis: inactive; Gli-Sufu block: inactive; Mdm2 MdmX conf: inactive

Results for CCN1C(=O)N[C@@H](c2cccc(C(F)(F)F)c2)C(C(=O)OC)=C1C ?
CSC inhib: inactive; Mdm2-MdmX inh: inactive; PAX8 inh HTS: inactive; Shn3 inh set2: inactive; Beta apoptosis: inactive; Gli-Sufu block: inactive

What do the screens show for `CC(C)NC(=O)Nc1cccc2c1O[C@@H](CN(C)Cc1ccc(-c3ccccc3)cc1)[C@@H](C)CN([C@H](C)CO)C2=O`?
PAX8 inh HTS: inactive

What do the screens show for `O=S(=O)(c1ccccc1F)N1CCCCN2[C@@H](CO)[C@@H](c3ccc(-c4cccnc4)cc3)[C@@H]2C1`?
PAX8 inh HTS: inactive

How did O=C(CCCN1C(=O)/C(=C/c2ccccc2Cl)SC1=S)NNC(=O)c1ccccc1Cl do in these assays?
CSC inhib: inactive; Mdm2-MdmX inh: 56; PAX8 inh HTS: inactive; Shn3 inh set2: inactive; Beta apoptosis: inactive; Gli-Sufu block: inactive; Mdm2 MdmX conf: inactive

What do the screens show for `C[C@H]1CN([C@@H](C)CO)C(=O)c2cccc(NC(=O)Nc3ccc(F)cc3)c2O[C@@H]1CN(C)CC1CC1`?
PAX8 inh HTS: inactive

How did CCCCc1nnc(NC(=O)CCS(=O)(=O)c2ccc(C)cc2)s1 do in these assays?
CSC inhib: inactive; Mdm2-MdmX inh: 56.6; PAX8 inh HTS: 78.8; Shn3 inh set2: inactive; Beta apoptosis: inactive; Gli-Sufu block: inactive; Mdm2 MdmX conf: inactive

How did Cc1ccc(S(=O)(=O)N(C)C[C@@H]2OCCCC[C@H](C)Oc3ccc(NC(=O)Nc4cccc5ccccc45)cc3C(=O)N([C@@H](C)CO)C[C@H]2C)cc1 do in these assays?
PAX8 inh HTS: inactive

Results for Cc1ccc2occ(/C=N/NC(=O)c3ccccc3Br)c(=O)c2c1 ?
CSC inhib: inactive; Mdm2-MdmX inh: inactive; PAX8 inh HTS: inactive; Shn3 inh set2: inactive; Beta apoptosis: inactive; Gli-Sufu block: inactive

What do the screens show for `COc1cccc(NC(=O)N[C@@H]2C=C[C@H](CC(=O)N3CCN(C)CC3)O[C@H]2CO)c1`?
PAX8 inh HTS: inactive

Bioassay records from PubChem.
